hcDAF12 agonist: H. contortus DAF-12 activation, primary screen | HEK293 hcDAF-12 lit1-tk-luc reporter, luminescence; 0% DMSO, 100% Δ7-dafachronic acid | activation, % at 6.8 µM | 1.4% of 370,000 active | AID 652067;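 active = activation above the mean of all tested compounds plus 3 SD, cut at about 5.5% in these data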;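 also: 100% = response to 3 µM Δ7-dafachronic acid high control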
ssDAF-12 act: activators of S. stercoralis DAF-12 nuclear receptor | AID 652126 | 1% of 370,000 active | HEK293 ssDAF-12/GRIP1 lit1-tk-luc reporter, luminescence; % of 3 µM dafachronic acid response | activation, % at 6.8 µM;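 active = activation above the mean over all tested compounds plus 3 SD, cut at about 0.9% in these data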;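 also: 0% = DMSO-only wells and 100% = 3 µM delta7-dafachronic acid wells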
GAA850 FXN act: increases GAA850 frataxin promoter reporter activity | HEK293 lucGAA850 FXN promoter luciferase reporter, 24 h; percent of 10 µM SAHA response | activation, % at 6 µM | 0.56% of 360,000 active | AID 540364;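 active = activation above the average of all compounds screened plus 3 SD, cutoff fixed separately per campaign, cut at about 7.5% in these data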;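 also: 0% = DMSO wells and 100% = 10 µM SAHA wells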
DAX1 inh-1: NR0B1 (DAX1) inhibition. P51843. HEK293 Gal4-DAX1 luciferase reporter, luminescence. inhibition, % at 6.75 µM. 0.99% of 340,000 active;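 active = inhibition above the mean over all tested compounds plus 3 SD, cut at about 4.2% in these data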;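 also: 0% = DAX1-transfected cells with DMSO and 100% = empty-vector control cells with DMSO; inhibition shows as a rise in luminescence from relieved DAX1 repression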
Target sequence (P51843 207-470 limits assumed): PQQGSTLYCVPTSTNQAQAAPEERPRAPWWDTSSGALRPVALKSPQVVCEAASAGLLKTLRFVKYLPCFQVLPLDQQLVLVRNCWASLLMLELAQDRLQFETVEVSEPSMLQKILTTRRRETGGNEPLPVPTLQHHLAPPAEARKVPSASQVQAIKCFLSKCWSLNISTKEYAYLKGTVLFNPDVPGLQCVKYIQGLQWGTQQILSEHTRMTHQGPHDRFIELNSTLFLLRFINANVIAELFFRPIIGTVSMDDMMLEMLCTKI
DAX1 inh-2: DAX1 (NR0B1) inhibition, primary screen. HEK293T StAR-luciferase reporter, SF-1/DAX-1 repression relief. inhibition, % at 6.8 µM. 1.1% of 370,000 active. AID 652010;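 active = inhibition above the mean over all tested compounds plus 3 SD, cut at about 3.6% in these data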;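 also: 0% = DAX-1 cells with DMSO and 100% = cells lacking DAX-1 with DMSO; higher inhibition means more luminescence from relief of DAX-1 repression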
hgDAF-12 ag: activates the H. glycines DAF-12 receptor ligand-binding domain; 1.8% of 370,000 active; activation, % at 6.8 µM; AID 687014; HEK293 GAL4-hgDAF12 UAS-luciferase reporter, agonist luminescence; normalized to butyrate control;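 active = activation above a cutoff set at the mean of all screened compounds plus 3 SD, cut at about 10% in these data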;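 also: 0% = DMSO wells and 100% = sodium butyrate wells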
GAA30 FXN cntr: GAA30 FXN promoter activation counter-screen; shares compounds with GAA850 FXN act; HEK293 lucGAA30 FXN promoter luciferase, 24 h; DMSO = 0%, 5 µM ipriflavone = 100%; activation, % at 6 µM; 66% of 1,900 active; AID 588350;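 active = mean activation above the mean of solvent-only control wells plus 3 SD, cut at about 22% in these data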;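 also: counterscreen of GAA850 promoter hits where activity marks nonselective or luminescence artifacts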
GAA850 confirm: GAA850 FXN promoter activation confirmation; activation, % at 6 µM; AID 588351; 86% of 1,900 active; HEK293 lucGAA850 FXN promoter luciferase reporter, 24 h; 100% = activation by SAHA; shares compounds with GAA850 FXN act;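 active = mean activation above a set limit taken from the primary screen, cut at about 8% in these data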;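 also: 0% = DMSO wells and 100% = 10 µM SAHA wells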
DAX1 conf: confirmation of human DAX1 (NR0B1) inhibitors; shares compounds with DAX1 inh-2; HEK293T StAR-promoter luciferase reporter, SF-1/DAX-1 repression; inhibition, % at 6.8 µM; 87% of 2,400 active;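 active = inhibition above the average of every tested compound plus 3 SD, cut at about 3.8% in these data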;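 also: 0% = DAX-1 cells with DMSO and 100% = no DAX-1 control cells with DMSO; active compounds raise luminescence by relieving repression of the StAR reporter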
SF1 mutant ctr: nonselective inhibitor or artifact in SF-1 mutant DAX1 counter-screen; shares compounds with DAX1 inh-2; HEK293 StAR-luciferase, SF-1 AF2 mutant, luminescence; inhibition, % at 6.8 µM; 78% of 2,400 active;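 active = inhibition above the mean of all tested compounds plus 3 SD, cut at about 3% in these data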;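 also: 0% = DAX-1 transfected cells with DMSO and 100% = cells without DAX-1 with DMSO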
LXR ag: activates human LXR-beta, counter-screen for hcDAF-12 agonists | activation, % at 6.8 µM | AID 743027 | 3,400 tested, under 10 active | HEK293 Gal4-LXR tk-luc reporter, luminescence, 24 h; normalized: DMSO 0%, positive control 100% | shares compounds with hcDAF12 agonist;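 active = mean percent activation of the reporter above a cutoff set as the average over tested compounds plus their standard deviation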
Target sequence (P55055 whole entry, looked up, the tested form may be a part): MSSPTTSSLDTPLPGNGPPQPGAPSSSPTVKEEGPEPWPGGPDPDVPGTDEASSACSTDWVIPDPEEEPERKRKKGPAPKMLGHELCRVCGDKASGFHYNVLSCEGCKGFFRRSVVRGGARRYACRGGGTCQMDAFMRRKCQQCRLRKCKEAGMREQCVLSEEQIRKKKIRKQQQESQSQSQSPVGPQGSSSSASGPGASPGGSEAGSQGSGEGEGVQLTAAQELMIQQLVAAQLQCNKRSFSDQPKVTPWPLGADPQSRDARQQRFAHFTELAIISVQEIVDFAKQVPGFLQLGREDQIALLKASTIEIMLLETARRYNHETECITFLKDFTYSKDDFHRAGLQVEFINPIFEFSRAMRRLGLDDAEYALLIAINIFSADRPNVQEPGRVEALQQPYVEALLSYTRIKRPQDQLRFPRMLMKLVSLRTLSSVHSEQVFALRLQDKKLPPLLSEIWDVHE
hcDAF12 ag: confirmation of H. contortus DAF-12 agonists. shares compounds with hcDAF12 agonist. HEK293 hcDAF-12 lit1-tk-luc reporter, luminescence; % of Δ7-dafachronic acid response. activation, % at 6.8 µM. 61% of 3,400 active. AID 743032;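 active = mean activation across triplicate tests above the threshold derived from the earlier primary screen, cut at about 5.5% in these data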;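 also: 0% = DMSO only wells and 100% = 3 µM Δ7-dafachronic acid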
hgDAF12 ag: confirmation of H. glycines DAF-12 agonists | shares compounds with hgDAF-12 ag | HEK293 GAL4-hgDAF12 luciferase reporter, agonist mode; percent of butyrate response | activation, % at 6.8 µM | 80% of 3,300 active | AID 743050;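 active = mean activation over triplicate wells above the hit cutoff derived from the earlier primary screen, cut at about 11% in these data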;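 also: 0% = DMSO low control and 100% = 2 mM sodium butyrate high control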
LXR ag 2: counter-screen for DAF-12 agonists: agonists of human LXR-beta. AID 743051. shares compounds with hgDAF-12 ag. HEK293 Gal4-LXR luciferase reporter, 24 h. activation, % at 6.8 µM. 3,300 tested, under 10 active;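 active = mean activation of the triplicate above a set limit carried over from the primary screen, none filed active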
The depositor's hits bear a star. Shown are actives, neighbours in structure and some others; about 4.5% of the full set was active somewhere.

How did CCc1nnc(NC(=O)C2=CCN(S(=O)(=O)c3ccc(F)cc3)CC2)s1 do in these assays?
hcDAF12 agonist: -1; ssDAF-12 act: -2; GAA850 FXN act: 0; DAX1 inh-1: -2; DAX1 inh-2: 0; hgDAF-12 ag: -4

What do the screens show for `COc1cccc2sc(N(C)c3ccccc3)nc12`?
hcDAF12 agonist: 6.5*; ssDAF-12 act: 1; GAA850 FXN act: 7.7*; DAX1 inh-1: 2; DAX1 inh-2: 4.6*; hgDAF-12 ag: 13*; GAA30 FXN cntr: 107*; GAA850 confirm: 31*; DAX1 conf: 11*; SF1 mutant ctr: 6.4*; hgDAF12 ag: 15*; LXR ag 2: 1

Results for C/C(=N\NC(=O)c1cccs1)c1ccc2c(c1)OCO2 ?
hcDAF12 agonist: 5; ssDAF-12 act: 0; GAA850 FXN act: 7.6*; DAX1 inh-2: 3; hgDAF-12 ag: 20*; GAA30 FXN cntr: 77*; GAA850 confirm: 25*; hgDAF12 ag: 8; LXR ag 2: 0

Results for O=c1[nH]c2ccccc2nc1/C=C/c1ccc(O)cc1 ?
hcDAF12 agonist: -1; ssDAF-12 act: -1; GAA850 FXN act: 7.6*; DAX1 inh-1: 0; DAX1 inh-2: 0; hgDAF-12 ag: 14*; GAA30 FXN cntr: 121*; GAA850 confirm: 35*; hgDAF12 ag: 4; LXR ag 2: 1

What do the screens show for `CC1(Cc2cccc(C#N)c2)C(=O)Nc2c(Cl)cccc21` (stereo unspecified)?
hcDAF12 agonist: -2; ssDAF-12 act: -1; GAA850 FXN act: 3; DAX1 inh-2: 0; hgDAF-12 ag: -1

Results for O=C(Nc1cnn(C23CC4CC(CC(C4)C2)C3)c1)c1cnn2cccnc12 ?
hcDAF12 agonist: 4; ssDAF-12 act: 1.2*; GAA850 FXN act: 10*; DAX1 inh-1: 0; DAX1 inh-2: 5.8*; hgDAF-12 ag: 14*; GAA30 FXN cntr: 107*; GAA850 confirm: 42*; DAX1 conf: 10*; SF1 mutant ctr: 5.9*; hgDAF12 ag: 15*; LXR ag 2: 1

How did COc1ccc(CCNC(=O)c2cc(-c3ccco3)on2)cc1OC do in these assays?
hcDAF12 agonist: -2; ssDAF-12 act: -2; GAA850 FXN act: 13*; DAX1 inh-1: -2; DAX1 inh-2: -2; hgDAF-12 ag: 14*; GAA30 FXN cntr: 77*; GAA850 confirm: 34*; hgDAF12 ag: 11*; LXR ag 2: 0

Results for Cc1ccc(C(=O)Nc2ccc(N3CCN(C)CC3)cc2)c(Cl)c1 ?
hcDAF12 agonist: 2; ssDAF-12 act: 0; GAA850 FXN act: 5; DAX1 inh-1: 4; DAX1 inh-2: 1; hgDAF-12 ag: 8

Results for COc1ccc(C(=O)Nc2nc3ccccc3s2)cc1OC ?
hcDAF12 agonist: 3; ssDAF-12 act: 0; GAA850 FXN act: 11*; DAX1 inh-1: 2; DAX1 inh-2: 3; hgDAF-12 ag: 19*; GAA30 FXN cntr: 116*; GAA850 confirm: 29*; hgDAF12 ag: 14*; LXR ag 2: 1

How did O=C(NCCN1CCOCC1)c1cc(-c2cccs2)on1 do in these assays?
hcDAF12 agonist: 1; ssDAF-12 act: 0; GAA850 FXN act: 17*; DAX1 inh-1: 3; DAX1 inh-2: -1; hgDAF-12 ag: 20*; GAA30 FXN cntr: 116*; GAA850 confirm: 55*; hgDAF12 ag: 29*; LXR ag 2: 0

Results for CCc1nnc(NC(=O)CSc2nc3cc(OC)ccc3cc2C)s1 ?
hcDAF12 agonist: -1; ssDAF-12 act: -1; GAA850 FXN act: -1; DAX1 inh-1: 1; DAX1 inh-2: 0; hgDAF-12 ag: 2

What do the screens show for `COc1ccc2c(c1)CNC2CS(=O)(=O)NCc1ccccc1` (stereo unspecified)?
hcDAF12 agonist: 3; ssDAF-12 act: -1; DAX1 inh-2: -1; hgDAF-12 ag: 1

What do the screens show for `COc1cccc(NC(=O)Cc2nnc(SCC(=O)NC3=NCCS3)n2C)c1`?
hcDAF12 agonist: -1; ssDAF-12 act: -1; GAA850 FXN act: 2; DAX1 inh-1: 2; DAX1 inh-2: 0; hgDAF-12 ag: 2

Results for COc1cc(/C=C/c2ccc3cccc(O)c3n2)cc(Cl)c1OC ?
hcDAF12 agonist: 2; ssDAF-12 act: 0; GAA850 FXN act: 13*; DAX1 inh-1: 1; DAX1 inh-2: 0; hgDAF-12 ag: 14*; GAA30 FXN cntr: -79; GAA850 confirm: -23; hgDAF12 ag: 17*; LXR ag 2: 1

What do the screens show for `CC(OC(=O)c1ccc(Br)o1)C(=O)Nc1ccc2c(c1)OCCO2` (stereo unspecified)?
hcDAF12 agonist: -1; ssDAF-12 act: -1; GAA850 FXN act: 3; DAX1 inh-1: 0; DAX1 inh-2: -2; hgDAF-12 ag: 2
